# CHO-K1 Ca ag = M1 agonist counterscreen hit in parental CHO-K1 cells | Fluo-8 calcium fluorescence; scaled to maximal ATP response, vehicle zero | activation, % at 3 µM | 360,000 tested, 0.48% active; in the data active means activation above about 15%;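 further: untransfected CHO-K1 host cells lacking M1 receptor as counterscreen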
# M1 antag = antagonists of human M1 muscarinic receptor; P11229; CHO-K1 hM1, Fluo-8 calcium fluorescence, ACh EC80 antagonist; inhibition, % at 3 µM; 360,000 tested, 1.3% active; AID 588852;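 active means percent inhibition above its own plate's cutoff, namely the mean of that plate's compound wells plus 3 SD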;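 further: peak over basal fluorescence ratio during 140 s after agonist addition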
# Target sequence (P11229 whole entry, looked up): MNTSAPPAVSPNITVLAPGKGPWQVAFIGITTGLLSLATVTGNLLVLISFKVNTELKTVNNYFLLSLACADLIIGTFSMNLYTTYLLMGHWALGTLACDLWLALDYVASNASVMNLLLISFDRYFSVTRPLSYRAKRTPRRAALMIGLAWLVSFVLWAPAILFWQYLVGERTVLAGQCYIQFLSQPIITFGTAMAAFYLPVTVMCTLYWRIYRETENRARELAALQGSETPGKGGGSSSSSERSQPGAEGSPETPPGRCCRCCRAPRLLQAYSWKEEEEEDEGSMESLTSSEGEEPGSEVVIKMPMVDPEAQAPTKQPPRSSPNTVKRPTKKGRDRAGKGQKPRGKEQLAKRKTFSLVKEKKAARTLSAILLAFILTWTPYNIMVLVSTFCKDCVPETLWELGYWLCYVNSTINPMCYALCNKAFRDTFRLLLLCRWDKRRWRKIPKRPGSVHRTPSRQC
# CHO-K1 Ca antag = nonselective inhibitor or artifact in parental CHO-K1 cells | ATP-induced calcium, Fluo-8 fluorescence | inhibition, % at 3 µM | 360,000 tested, 0.6% active | AID 602250;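 active means inhibition above a per-plate cutoff, the plate's mean sample inhibition plus 3 SD, cut at about 24% in these data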
# CHRM1 agonist = agonists of human M1 muscarinic receptor; CHO-K1 hM1, Fluo-8 calcium fluorescence, agonist mode; 0% DMSO, 100% acetylcholine EC100; activation, % at 3 µM; 360,000 tested, 0.33% active;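 active means activation above the run's mean compound activation plus 3 SD, cut at about 16% in these data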;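 further: peak over basal fluorescence ratio within a 140 s kinetic read after compound addition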
# CHRM1 PAM = positive allosteric modulators of human M1 muscarinic receptor; P11229; CHO-K1 hM1, Fluo-8 calcium fluorescence, ACh EC20; 0% = ACh EC20, 100% = maximal ACh; activation, % at 3 µM; 360,000 tested, 0.088% active; AID 588819; in the data active means activation above about 19%, passing the limit was not always enough
# CHO-K1 Ca PAM = counter-screen for M1 PAMs: effect in parental CHO-K1 cells. ATP EC20, Fluo-8 calcium fluorescence; 0% at ATP EC20, 100% at ATP max. activation, % at 3 µM. 360,000 tested, 0.02% active;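 active means activation above the run cutoff, the mean activation of all test compounds plus 3 SD, cut at about 40% in these data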;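 further: peak over basal fluorescence ratio in a 140 s read after ATP addition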
# Hits are given with their value; - = inactive; . = no result given. A selection: hits, their analogues and other compounds. The true share with any hit is near 2.3%.
SMILES,CHO-K1 Ca ag,M1 antag,CHO-K1 Ca antag,CHRM1 agonist,CHRM1 PAM,CHO-K1 Ca PAM
CC1NC(=O)c2cc3ccccc3cc2-n2c1nc1ccc(F)cc1c2=O (centres undefined),-,-,-,-,-,-
COc1ccc(OCC(=O)Nc2cccc3ncccc23)cc1,-,-,26,-,-,-
COc1cc(NC(=O)CCc2c(C)noc2C)c(Cl)cc1C(=O)O,-,-,-,-,-,-
O=S(=O)(c1ccc(Cl)cc1)N1CCN(C(=S)Nc2ccccc2F)CC1,17,-,-,-,-,-
c1ccc(CNc2nc(NCCc3ccncc3)c3sccc3n2)cc1,93.1,91.4,99.0,99.2,-,-
CCn1c(CNc2ccccc2Cl)nnc1SCCN1CCCCC1,-,51,-,-,-,-
C[N+](C)(C)CCCCCCC(=O)/C=N/O,-,-,-,36,-,-
Nn1c(SCC(=O)Nc2cc(S(=O)(=O)N3CCOCC3)ccc2Cl)nnc1-c1cccnc1,-,-,-,-,-,-
CCc1nc2ccc(C(=O)Nc3ccc(C(=O)N(C)C)cc3)cn2c1N(C)CCCc1ccccc1,-,39,-,-,-,-
O=C(COC(=O)c1ccccc1)Nc1cccc(S(=O)(=O)NC2=NCCCCC2)c1,-,-,-,-,-,-
CCOC(=O)c1ccc(N2CCN(c3ccc(F)cc3)CC2)c(NC(=O)Nc2cccc(OC)c2)c1,-,34.4,-,-,-,-
CC(=O)Nc1ccc2c(c1)C(=O)c1ccc(Cl)cc1-2,-,-,-,-,-,-
O=C(Cc1csc(NC(=O)Nc2cccc(Cl)c2)n1)NCc1ccccn1,-,-,-,-,-,-
CCSC1=NSC2=NC(=O)/C(=C\c3coc4ccccc4c3=O)C(=N)N12,59,61,48,87,-,-
CCCN(C(=O)c1nc2nc(C)cc(C)n2n1)c1c(N)n(Cc2ccccc2)c(=O)[nH]c1=O,-,-,-,-,-,-
CCOc1ccccc1OCCN1CCC(Cc2ccccc2)CC1,-,-,-,-,-,-
CCc1noc(C)c1C(=O)OCC(=O)Nc1nc(-c2ccc(F)c(F)c2)cs1,-,42,-,-,-,-
O=C(c1nn(Cc2ccccc2)c(=O)c2ccccc12)N1CCN(C/C=C/c2ccccc2)CC1,-,94.9,-,-,-,-
c1ccc(COc2ccc(Nc3ncnc4nc[nH]c34)cc2)cc1,-,-,24,-,-,-
CN(CC(=O)Nc1ccc(C(N)=O)cc1)CC(=O)Nc1ccccc1Br,-,-,-,-,-,-
O=C(COC(=O)/C=C/c1ccccc1)Nc1ccc2c(c1)OCCO2,-,-,-,-,27.4,-
Cc1ccc(NC(=O)c2ccccc2NS(=O)(=O)c2ccc(Cl)s2)cc1S(=O)(=O)N1CCOCC1,16,-,-,-,-,-
CCOC(=O)C1=CCC2C(=O)N(C)C(=O)C12 (centres undefined),-,-,-,-,-,-
Cc1ccc(S(=O)(=O)N2CC(O)C[C@H]2C(=O)OCC(=O)N2CCN(c3ccc(F)cc3)CC2)cc1C (some centres undefined),-,-,-,-,-,-
CCCCCNC(=O)c1ccc(NC(=O)CC2SC(N3CCCC3)=NC2=O)cc1 (centres undefined),-,-,-,-,-,-
SMILES,CHO-K1 Ca ag,M1 antag,CHO-K1 Ca antag,CHRM1 agonist,CHRM1 PAM,CHO-K1 Ca PAM
Cc1cc(/C=N/NC(N)=S)c(C)n1-c1ccc(Cl)cc1,17.9,-,-,-,-,-
Cc1ccc(S(=O)(=O)N2CCOCC2)cc1C(=O)NCc1cccs1,-,-,25.3,-,-,-
Cc1ccc(OCC(=O)Nc2cc(S(=O)(=O)N3CCCCC3)ccc2N2CCN(C)CC2)c(C)c1,-,-,-,-,-,-
O=C(NCCN1CCOCC1)c1ccc(Cl)c(S(=O)(=O)N2CCCCC2)c1,-,49.4,-,-,-,-
CCOc1ccc(/C(O)=C2/C(=O)C(=O)N(c3ccccn3)C2c2ccc(F)cc2)c(C)c1 (centres undefined),-,-,-,-,-,-
CCN(CC)CCN(C)C1CCC(c2ccccc2)CC1 (centres undefined),-,-,-,-,-,-
CN(C)CCOC(=O)C1(c2ccccc2)CCOCC1,-,23.4,-,-,-,-
Fc1cccc(NC(=S)NCCc2ccccc2)c1,-,-,-,-,-,-
CC[C@H](C)C(C(=O)N1CCN(C(=O)OC(C)(C)C)CC1)n1cc(C(CC(C)C)NC(=O)OC(C)(C)C)nn1 (some centres undefined),-,-,-,-,-,-
Cc1cc(OCc2cc(C(=O)N3CCC(Oc4cccnc4)CC3)no2)cc(C)c1Cl,-,31,26,-,-,-
CCOc1cc(N(CC)CC)ccc1/C=C(/C#N)c1nc2ccccc2[nH]1,19,52,-,36,-,-
CCCN1CCC(NC(=S)Nc2cccc(Cl)c2Cl)CC1,-,-,-,26,-,-
O=C(CNC(=O)c1ccccc1)NCCc1ccc(O)c(O)c1,-,-,-,-,31,-
COc1ccc(-c2csc(C(O)c3ccc(F)c(OC)c3)n2)cc1 (centres undefined),-,-,-,-,-,-
COc1ccc(C(=O)Nc2nc(-c3ccccn3)cs2)cc1S(=O)(=O)N1CCOCC1,-,-,-,-,-,-
COc1ccc(S(=O)(=O)Nc2ccccc2C(=O)NCc2ccco2)cc1,-,-,-,-,-,-
O=C(Nc1ccc2c(c1)OCO2)Nc1ccc2c(c1)OCO2,-,-,-,-,-,-
O=C(OCc1nc2ccccc2[n+]([O-])c1C(=O)c1ccccc1)c1ccco1,-,-,24.2,-,-,-
O=C1NC(=S)S/C1=C\C=C\c1ccc([N+](=O)[O-])o1,26,55,44,17,-,-
CC(=O)Nc1ccc(NC(=O)c2ccccc2-n2cnnn2)cc1,-,-,-,-,-,-
Nc1nc(N)c(N=O)c(Nc2ccc(Cl)c(Cl)c2)n1,-,.,-,.,.,52.9
CN(C)CCC(=O)N1c2ccccc2Sc2ccc(Cl)cc21,-,99.0,-,-,-,-
Cc1ccc(C)c(Cn2nnc3c(=O)[nH]c(C4CCCN(S(=O)(=O)Cc5ccccc5)C4)nc32)c1 (centres undefined),-,-,-,-,-,-
c1ccc(Oc2cc(-n3cncn3)ncn2)cc1,-,-,-,-,-,-

# Screening results as filed in PubChem.
